Results taken from the supplement of paper PMC11741263, “Chemoproteomic Profiling of C. albicans for Characterization of Anti-fungal Kinase Inhibitors” (bioRxiv, 2025).

Compound: Cc1[nH]nc2ccc(-c3cc(OC[C@@H](N)Cc4ccccc4)cnc3-c3ccoc3)cc12
Test: MIB bead binding, log2 fold change vs DMSO (log2 ratio); higher = less competition (weaker engagement)

Chain of UniProt P43063 (P43063 whole entry): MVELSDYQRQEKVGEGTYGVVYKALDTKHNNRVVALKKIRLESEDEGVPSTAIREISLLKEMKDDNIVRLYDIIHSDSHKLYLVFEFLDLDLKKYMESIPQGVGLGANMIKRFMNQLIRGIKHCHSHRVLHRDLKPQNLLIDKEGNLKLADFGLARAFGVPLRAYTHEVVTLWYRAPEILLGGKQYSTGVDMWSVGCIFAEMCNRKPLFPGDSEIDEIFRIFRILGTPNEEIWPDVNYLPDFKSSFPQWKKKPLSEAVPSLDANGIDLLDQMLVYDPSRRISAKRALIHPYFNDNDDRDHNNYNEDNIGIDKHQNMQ
Chain of UniProt Q5AHG6 (Q5AHG6 whole entry): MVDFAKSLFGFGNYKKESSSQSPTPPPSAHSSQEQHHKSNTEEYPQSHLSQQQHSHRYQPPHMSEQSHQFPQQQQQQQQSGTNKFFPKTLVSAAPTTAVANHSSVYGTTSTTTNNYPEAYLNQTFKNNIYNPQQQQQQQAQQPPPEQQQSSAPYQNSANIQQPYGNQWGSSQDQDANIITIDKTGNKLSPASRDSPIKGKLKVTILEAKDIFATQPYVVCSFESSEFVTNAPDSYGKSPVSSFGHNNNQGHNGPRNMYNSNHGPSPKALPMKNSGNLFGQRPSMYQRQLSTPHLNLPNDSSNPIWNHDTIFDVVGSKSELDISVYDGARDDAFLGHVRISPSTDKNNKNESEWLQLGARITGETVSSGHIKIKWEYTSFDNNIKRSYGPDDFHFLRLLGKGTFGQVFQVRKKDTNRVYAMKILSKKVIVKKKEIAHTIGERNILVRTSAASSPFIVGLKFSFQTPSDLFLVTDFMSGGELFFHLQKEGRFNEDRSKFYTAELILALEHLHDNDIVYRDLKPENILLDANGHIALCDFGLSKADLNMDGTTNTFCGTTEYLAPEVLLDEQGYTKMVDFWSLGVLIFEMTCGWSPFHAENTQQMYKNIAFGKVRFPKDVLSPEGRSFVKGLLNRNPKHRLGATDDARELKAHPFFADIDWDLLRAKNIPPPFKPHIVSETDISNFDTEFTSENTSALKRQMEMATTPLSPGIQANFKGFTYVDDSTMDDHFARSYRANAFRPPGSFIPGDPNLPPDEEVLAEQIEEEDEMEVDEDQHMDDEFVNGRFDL
Chain of UniProt P52497 (P52497 whole entry): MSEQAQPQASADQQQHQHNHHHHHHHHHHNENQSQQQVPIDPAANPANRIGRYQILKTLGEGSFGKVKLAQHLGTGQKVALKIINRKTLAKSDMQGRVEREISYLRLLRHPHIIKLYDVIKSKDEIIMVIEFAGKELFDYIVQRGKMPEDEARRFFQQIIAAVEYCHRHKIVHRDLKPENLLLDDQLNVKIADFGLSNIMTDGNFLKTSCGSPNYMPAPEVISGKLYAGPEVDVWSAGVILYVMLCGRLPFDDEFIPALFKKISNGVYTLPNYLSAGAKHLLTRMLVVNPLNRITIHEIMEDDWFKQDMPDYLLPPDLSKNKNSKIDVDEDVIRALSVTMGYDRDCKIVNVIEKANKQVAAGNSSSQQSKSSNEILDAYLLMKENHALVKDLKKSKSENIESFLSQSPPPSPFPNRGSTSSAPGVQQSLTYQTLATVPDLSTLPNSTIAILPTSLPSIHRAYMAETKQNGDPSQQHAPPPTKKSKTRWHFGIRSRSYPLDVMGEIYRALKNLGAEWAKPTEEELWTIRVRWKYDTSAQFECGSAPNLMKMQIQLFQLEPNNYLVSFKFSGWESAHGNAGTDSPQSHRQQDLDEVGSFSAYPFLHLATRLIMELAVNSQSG
Chain of UniProt Q92207 (Q92207 whole entry): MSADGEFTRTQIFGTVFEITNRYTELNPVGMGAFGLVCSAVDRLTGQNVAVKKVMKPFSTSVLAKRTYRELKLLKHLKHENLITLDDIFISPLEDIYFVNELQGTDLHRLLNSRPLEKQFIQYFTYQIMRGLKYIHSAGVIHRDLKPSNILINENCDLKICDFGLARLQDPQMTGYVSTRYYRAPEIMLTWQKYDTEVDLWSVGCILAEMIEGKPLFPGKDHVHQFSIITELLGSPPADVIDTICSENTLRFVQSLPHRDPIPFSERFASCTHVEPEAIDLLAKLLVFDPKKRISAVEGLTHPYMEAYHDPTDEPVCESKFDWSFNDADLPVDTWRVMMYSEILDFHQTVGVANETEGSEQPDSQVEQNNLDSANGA
Chain of UniProt O75460 (O75460 whole entry, looked up): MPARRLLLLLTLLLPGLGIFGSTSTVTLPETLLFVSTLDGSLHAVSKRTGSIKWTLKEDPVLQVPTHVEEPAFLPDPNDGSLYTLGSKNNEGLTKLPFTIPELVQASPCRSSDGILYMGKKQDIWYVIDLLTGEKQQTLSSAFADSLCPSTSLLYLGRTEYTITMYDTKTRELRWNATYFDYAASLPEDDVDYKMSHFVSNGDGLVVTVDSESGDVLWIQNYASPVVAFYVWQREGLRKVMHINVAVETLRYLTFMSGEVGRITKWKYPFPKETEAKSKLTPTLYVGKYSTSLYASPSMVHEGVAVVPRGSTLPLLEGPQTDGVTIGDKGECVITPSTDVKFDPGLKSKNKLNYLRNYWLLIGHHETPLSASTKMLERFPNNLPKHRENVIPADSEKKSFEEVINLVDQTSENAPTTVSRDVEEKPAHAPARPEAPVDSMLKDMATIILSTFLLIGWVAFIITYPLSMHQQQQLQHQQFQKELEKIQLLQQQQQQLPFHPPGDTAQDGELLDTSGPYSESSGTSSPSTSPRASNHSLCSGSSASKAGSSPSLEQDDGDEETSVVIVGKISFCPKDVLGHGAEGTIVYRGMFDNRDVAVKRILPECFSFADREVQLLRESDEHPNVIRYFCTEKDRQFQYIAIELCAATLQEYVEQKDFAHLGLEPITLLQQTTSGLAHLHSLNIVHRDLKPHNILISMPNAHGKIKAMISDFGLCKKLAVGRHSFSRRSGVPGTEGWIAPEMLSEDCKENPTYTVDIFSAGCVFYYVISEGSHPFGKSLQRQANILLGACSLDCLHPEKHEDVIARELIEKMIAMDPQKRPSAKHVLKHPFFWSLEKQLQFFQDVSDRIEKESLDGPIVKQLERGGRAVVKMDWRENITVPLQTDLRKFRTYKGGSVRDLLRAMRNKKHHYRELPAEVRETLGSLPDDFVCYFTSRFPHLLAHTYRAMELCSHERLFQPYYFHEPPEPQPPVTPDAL
Chain of UniProt P36507 (P36507 whole entry, looked up): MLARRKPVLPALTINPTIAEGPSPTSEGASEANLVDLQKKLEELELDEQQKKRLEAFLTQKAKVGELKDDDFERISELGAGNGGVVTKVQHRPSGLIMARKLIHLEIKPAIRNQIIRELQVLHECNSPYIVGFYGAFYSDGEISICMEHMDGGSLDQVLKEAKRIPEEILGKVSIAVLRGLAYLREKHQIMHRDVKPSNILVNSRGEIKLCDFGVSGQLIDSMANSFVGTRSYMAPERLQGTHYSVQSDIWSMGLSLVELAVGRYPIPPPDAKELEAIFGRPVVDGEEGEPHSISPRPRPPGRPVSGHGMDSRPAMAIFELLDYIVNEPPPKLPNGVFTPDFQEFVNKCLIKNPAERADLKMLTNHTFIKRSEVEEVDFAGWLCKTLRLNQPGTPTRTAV
Chain of UniProt O00311 (O00311 whole entry, looked up): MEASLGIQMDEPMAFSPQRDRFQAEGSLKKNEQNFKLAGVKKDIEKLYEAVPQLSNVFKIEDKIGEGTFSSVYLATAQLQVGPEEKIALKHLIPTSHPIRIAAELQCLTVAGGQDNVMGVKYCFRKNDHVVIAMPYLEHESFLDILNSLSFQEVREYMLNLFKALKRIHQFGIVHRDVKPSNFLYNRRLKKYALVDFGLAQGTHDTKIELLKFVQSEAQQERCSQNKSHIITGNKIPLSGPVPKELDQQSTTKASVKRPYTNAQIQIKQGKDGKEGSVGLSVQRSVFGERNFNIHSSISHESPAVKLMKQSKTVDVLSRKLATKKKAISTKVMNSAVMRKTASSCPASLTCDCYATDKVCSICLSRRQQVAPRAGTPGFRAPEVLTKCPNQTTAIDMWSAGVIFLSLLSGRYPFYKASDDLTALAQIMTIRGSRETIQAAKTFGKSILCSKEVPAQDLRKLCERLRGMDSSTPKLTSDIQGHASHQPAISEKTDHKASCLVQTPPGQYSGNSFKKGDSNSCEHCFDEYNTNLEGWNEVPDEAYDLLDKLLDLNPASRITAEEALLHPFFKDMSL

Row | Target | MIB bead binding (log2) (0.1 µM) | MIB bead binding (log2) (1 µM) | MIB bead binding (log2) (10 µM)
1 | TPK2 | -0.0872 | 0.0369 | -2.41
2 | CAALFM_C106360WA | -0.234 | -0.165 | –
3 | HOG1 (UniProt Q92207) | 0.146 | 0.244 | -0.916
4 | orf19.3456 | -0.328 | -0.791 | –
5 | SNF1 (UniProt P52497) | -0.272 | -0.136 | -1.78
6 | IKS1 | -0.323 | -0.0927 | –
7 | MKC1 | -0.00282 | 0.0129 | -1.76
8 | TOR1 | -0.226 | 0.207 | -1.59
9 | HRR25 | -0.165 | -0.114 | -1.89
10 | CDC7 (UniProt O00311) | -0.0168 | -0.237 | –
11 | CMK2 | 0.0395 | 0.585 | –
12 | orf19.4518 | -0.0101 | -0.0109 | -0.0364
13 | PBS2 | -0.000679 | -0.0528 | -0.766
14 | SSK2 | -0.564 | -0.847 | -2.24
15 | NIK1 (UniProt Q5A599) | -0.731 | 0.254 | –
16 | SCH9 (UniProt Q5AHG6) | -0.2 | -0.178 | -1.05
17 | orf19.4575 | -0.428 | -0.272 | -2.61
18 | KIN2 | -0.0805 | -0.118 | -0.154
19 | MKK2 (UniProt P36507) | 0.148 | -0.183 | -1.11
20 | IRE1 (UniProt O75460) | -0.11 | 0.0485 | -0.0877
21 | CKA2 | 0.0997 | 0.026 | -1.17
22 | CKA1 | -0.241 | 0.0806 | -2.47
23 | SHA3 | -0.155 | -0.569 | -1.8
24 | CEK1 | -0.256 | -0.317 | -1.74
25 | CDC28 (UniProt P43063) | 0.12 | 0.127 | -0.931
26 | CTK1 | -0.0626 | -0.159 | –
27 | KSP1 | 0.0498 | -0.354 | -0.384
